Results from PubChem BioAssay (EPA / NIEHS).
Where a structure was tested more than once in an assay, its records may differ in their call. Activity calls are given as the source filed them. The calls were made as follows: active = hit-call score of the fitted dose curve at least 0.9, where 1 is the maximum; inactive = score below 0.9.

Read-out: Cytochrome P450 3A7 (Homo sapiens) (UniProt P24462)
Experiment: LTEA_HepaRG_CYP3A7: Life Technologies and Expression Analysis (LTEA) Assay for CYP3A7 using HepaRG (AID 2283492)
Details: mRNA level, 48 h; actives raise or lower the signal
Description: LTEA_HepaRG is a cell based, multiplexed-readout assay that uses HepaRG, a human liver cell line, with measurements taken at 48 hours after chemical dosing on a 96-well plate.LTEA_HepaRG_CYP3A7 is one of 102 assay component(s) measured in the LTEA HepaRG cell culture assay. It is a marker of NR mediated metabolism/Undifferentiated hepatocyte.Data from the assay component LTEA_HepaRG_CYP3A7 was analyzed into 1 endpoint. This assay endpoint, LTEA_HepaRG_CYP3A7, was analyzed with bidirectional fitting relative to DMSO as the negative control and baseline of activity. Using a type of inducible reporter, measures of mRNA induction for gain or loss-of-signal activity can be used to understand regulation of transcription factor activity. To generalize the intended target to other relatable targets, this assay endpoint is annotated to the cyp intended target family, where the subfamily is xenobiotic metabolism.
A total of 1060 chemcials from the ToxCast library were tested in eight-point concentration-response experiments. Cell culture and cytotoxicity assays were conducted at Thermo Fisher Scientific's Custom Services facility (Madison, WI). A single lot of human HepaRG cells (Thermo Fisher Scientific, Frederick, MD) was used for the cell culture experiments. 96-well format collagen type I coated plates of human HepaRG cells were prepared using established methods. Briefly, cryopreserved HepaRG cells were thawed, plated at a density of approximately 100,000 cells/well in HepaRG Thaw, Plate, and General Purpose media (HPRG770, Thermo Fisher Scientific), and incubated for 48 hours. 0.5% DMSO was selected as vehicle control to balance the requisite need of DMSO in HepaRG cultures to maintain differentiation (for example, baseline metabolism, proportions of hepatocytes vs. cholangiocytes), while enabling further hepatic receptor pathway activation (for example, PXR and CAR) in response to chemical exposure. 48 hours after plating, the culture medium was replaced with HepaRG Serum-Free Incudtion Media. Cells were exposed to each test chemical in duplicate and maintained in CO2 incubators for another 48 hours. Chemical plates were thawed to room temperature and 200x concentrations of treatment groups were prepared. 8-point conentration-reponse curves were made with the highest exposure at 100 uM, followed by half-log dilutions, all in 0.5% DMSO. Each test plate contained variouse controls, induction positive controls (1mM phenobarbital), cytotoxicity positive controls ([…] aflatoxin B1), vehicle controls (0.5% DMSO), and total lysis controls (0.5% DMSO). Cell morphology images were taken using an Essen IncuCyte FLR automated microscope, with six 96-well plates imaged in about 24 minutes. Images were captured and exported and JPEG files. Spent culture media was transfered to black-well plates for the LDH assay, and remaining media was sorted at -80 C for later use. Cells were treated with RLT buffer and frozen until shipped for gene expression analysis. Total RNA was isolated from the cell suspension in 75 uL of Buffer RLT (Qiagen, Germantown, MD 20874) by Quintiles/Expression Analysis (Durham, NC) using a custom isolation procedure. Total RNA from each plate well was transferred to a preamplification plate. Fluidigm's 96.96 Dynamic ArrayTM (Fluidigm, Amsterdam, the Netherlands) technology was used for gene expression analyses by quantitative reverse transcription polymerase chain reaction (qRT-PCR, performed by Quintiles/Expression Analysis, Durham, NC)89. Standard TaqManTM Assays (Applied Biosystems/ThermoFisher Scientific, Foster City, CA) were used to assess the expression of 93 genes selected based on their selectivity and sensitivity to important hepatic receptors known to be modulated by environmental chemicals; importance in human hepatocyte functionality; and hepatotoxicity. […]

Cytochrome P450 3A7 (Homo sapiens), sequence (P24462 whole entry, looked up): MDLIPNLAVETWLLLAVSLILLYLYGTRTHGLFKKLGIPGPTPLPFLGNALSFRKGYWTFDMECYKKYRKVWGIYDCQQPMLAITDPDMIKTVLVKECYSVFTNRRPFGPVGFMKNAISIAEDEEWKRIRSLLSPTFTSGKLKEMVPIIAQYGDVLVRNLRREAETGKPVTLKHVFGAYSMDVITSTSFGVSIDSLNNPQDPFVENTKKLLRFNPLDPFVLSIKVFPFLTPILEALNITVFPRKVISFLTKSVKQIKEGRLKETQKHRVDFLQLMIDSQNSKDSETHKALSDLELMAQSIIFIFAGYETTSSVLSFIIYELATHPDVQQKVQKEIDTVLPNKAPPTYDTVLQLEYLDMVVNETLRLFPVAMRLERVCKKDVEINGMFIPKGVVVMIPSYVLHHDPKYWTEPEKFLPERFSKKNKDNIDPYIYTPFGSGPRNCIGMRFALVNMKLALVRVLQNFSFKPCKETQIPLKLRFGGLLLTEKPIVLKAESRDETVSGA

SMILES	outcome	AC50
CCN1CCC2(CC1)COc1cc3c(cc12)N(C(=O)c1ccc(-c2ccc(-c4nnc(C)o4)cc2C)cc1)CC3	inactive	
C[C@]12CCC(=O)C[C@@H]1CC[C@@H]1[C@@H]2CC[C@]2(C)[C@@H](O)CC[C@@H]12	inactive	
O=C1C2(Cl)C3(Cl)C4(Cl)C(Cl)(Cl)C5(Cl)C3(Cl)C1(Cl)C5(Cl)C24Cl (stereo not given)	inactive	
Cc1ccccc1N	inactive	
O=C(O)C(F)(F)C(F)(F)C(F)(F)C(F)(F)C(F)(F)C(F)(F)F		35 µM (active)
NC(=O)O	inactive	
CC(C)(OO)c1ccccc1	inactive	
ClC1(Cl)C2(Cl)C3(Cl)C4(Cl)C(Cl)(Cl)C5(Cl)C3(Cl)C1(Cl)C5(Cl)C24Cl (stereo not given)		4.64 µM (active)
CC(C)(C)c1cc(O)ccc1O	inactive	
COc1cc(-c2ccc(N)c(OC)c2)ccc1N	inactive	82.9 µM (active)
ClCC(Cl)CCl	inactive	
O=[N+]([O-])c1ccc(O)c([N+](=O)[O-])c1		16.4 µM (active)
CC(C)(C)CC(C)(C)c1ccc(O)cc1	inactive	
CCOP(=S)(OCC)SCSP(=S)(OCC)OCC		50 µM (active)
O=C(O)C(F)(F)C(F)(F)C(F)(F)C(F)(F)C(F)(F)C(F)(F)C(F)(F)C(F)(F)C(F)(F)C(F)(F)F	inactive	
C=CC(=O)OCCCCCC(C)C	inactive	
O=c1[nH]c(=O)[nH]c(=O)[nH]1	inactive	
C=C(C)C(=O)[O][Sn]([CH2]CCC)([CH2]CCC)[CH2]CCC		2.71 µM (active)
O=C(Nc1ccc2[nH]ccc2c1)c1cc2cc(F)ccc2n1Cc1cccc(F)c1		75.6 µM (active)
CCCCCCCCc1ccc(O)cc1	inactive	
O=C(O)C(Cl)(Cl)Cl	inactive	
Oc1cccc2cccnc12	inactive	
CCOP(=S)(OCC)Oc1nc(Cl)c(Cl)cc1Cl	inactive	
CC(=O)[O][Hg][c]1ccccc1		5 µM (active)
Cn1sc(Cl)cc1=O	inactive	
CCC(C)(C)c1ccc(O)c(C(C)(C)CC)c1	inactive	
CC(C)(c1ccccc1)c1ccc(O)c(C(C)(C)c2ccccc2)c1		80.8 µM (active)
CN(C)N=O	inactive	
CC12CC1(C)C(=O)N(c1cc(Cl)cc(Cl)c1)C2=O (stereo not given)	inactive	
